# According to publication PMC7862700, “An all-to-all approach to the identification of sequence-specific readers for epigenetic DNA modifications on cytosine”:
# Experiments:
# Test in all cases: DAPPL (digital affinity profiling via proximity ligation, sequencing); 10 mM Tris-HCl pH 7.5, 50 mM NaCl, 1 mM DTT, 4% glycerol, room temperature, 30 min; GST-TFs on glutathione beads, 16-mer random dsDNA library, 0.1% formaldehyde crosslink after washing; high values mean tight binding
# Conditions in all cases: protein: recombinant; tags: N-terminal GST; dsDNA, one strand shown
# FLI1 = biological target: T1, FLI1 (Homo sapiens, UniProt Q01543 1-452)
# T1 sequence: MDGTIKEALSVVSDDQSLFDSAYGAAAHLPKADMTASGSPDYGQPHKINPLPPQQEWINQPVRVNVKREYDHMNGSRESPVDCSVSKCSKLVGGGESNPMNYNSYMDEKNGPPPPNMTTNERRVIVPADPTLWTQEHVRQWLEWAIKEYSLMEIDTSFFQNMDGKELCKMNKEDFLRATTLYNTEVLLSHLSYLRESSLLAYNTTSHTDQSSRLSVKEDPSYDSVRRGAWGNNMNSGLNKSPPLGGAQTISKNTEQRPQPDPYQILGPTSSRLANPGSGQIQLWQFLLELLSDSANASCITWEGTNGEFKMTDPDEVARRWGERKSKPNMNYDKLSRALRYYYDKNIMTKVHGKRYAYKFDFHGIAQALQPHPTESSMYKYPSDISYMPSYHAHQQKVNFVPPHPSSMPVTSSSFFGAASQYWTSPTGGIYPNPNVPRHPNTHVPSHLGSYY
# In short: (§1)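 A tag-only sample was pooled with DNA-barcoded human transcription factors that had been expressed in yeast as GST fusions and captured on glutathione beads. The pools were incubated for 30 min at room temperature with 200 nmole of a random double-stranded 16-mer DNA library in Tris/NaCl/DTT/glycerol buffer, then washed, crosslinked with 0.1% formaldehyde, proximity-ligated (BsaI/T4 ligase, 1 h, 37 °C), PCR-amplified and sequenced on an Illumina NextSeq500. Binding signal is each hexamer's read frequency for a factor divided by its frequency for the tag-only sample.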
# ELK1 = biological target: T2, ELK1 (Homo sapiens, UniProt P19419 1-428)
# T2 sequence: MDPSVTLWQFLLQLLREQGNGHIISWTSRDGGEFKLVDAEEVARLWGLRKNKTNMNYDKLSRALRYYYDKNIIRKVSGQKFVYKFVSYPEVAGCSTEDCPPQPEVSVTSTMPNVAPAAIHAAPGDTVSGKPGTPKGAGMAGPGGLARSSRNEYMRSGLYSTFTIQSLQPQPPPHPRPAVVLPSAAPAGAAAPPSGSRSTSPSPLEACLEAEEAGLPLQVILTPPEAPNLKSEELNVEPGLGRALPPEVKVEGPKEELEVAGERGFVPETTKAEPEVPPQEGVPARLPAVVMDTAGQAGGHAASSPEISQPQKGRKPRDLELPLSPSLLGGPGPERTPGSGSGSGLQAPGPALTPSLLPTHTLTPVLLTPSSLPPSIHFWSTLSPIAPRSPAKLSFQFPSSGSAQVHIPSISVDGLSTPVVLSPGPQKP
# In short: as §1
# GABPA = biological target: T3, GABPA (Homo sapiens, UniProt Q06546 1-454)
# T3 sequence: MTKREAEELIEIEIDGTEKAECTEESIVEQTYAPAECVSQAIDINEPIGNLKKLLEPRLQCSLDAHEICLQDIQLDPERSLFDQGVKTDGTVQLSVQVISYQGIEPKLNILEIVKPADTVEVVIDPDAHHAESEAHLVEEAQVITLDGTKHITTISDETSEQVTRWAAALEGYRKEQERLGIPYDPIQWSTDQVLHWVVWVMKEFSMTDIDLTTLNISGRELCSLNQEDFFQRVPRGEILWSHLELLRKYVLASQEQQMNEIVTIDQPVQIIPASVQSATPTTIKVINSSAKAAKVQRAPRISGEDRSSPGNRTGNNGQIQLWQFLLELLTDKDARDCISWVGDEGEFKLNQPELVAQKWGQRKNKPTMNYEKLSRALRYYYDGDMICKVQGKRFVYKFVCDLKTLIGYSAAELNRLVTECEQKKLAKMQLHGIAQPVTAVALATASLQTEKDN
# In short: as §1
# ERG = biological target: T4, ERG (Homo sapiens, UniProt P11308 1-479)
# T4 sequence: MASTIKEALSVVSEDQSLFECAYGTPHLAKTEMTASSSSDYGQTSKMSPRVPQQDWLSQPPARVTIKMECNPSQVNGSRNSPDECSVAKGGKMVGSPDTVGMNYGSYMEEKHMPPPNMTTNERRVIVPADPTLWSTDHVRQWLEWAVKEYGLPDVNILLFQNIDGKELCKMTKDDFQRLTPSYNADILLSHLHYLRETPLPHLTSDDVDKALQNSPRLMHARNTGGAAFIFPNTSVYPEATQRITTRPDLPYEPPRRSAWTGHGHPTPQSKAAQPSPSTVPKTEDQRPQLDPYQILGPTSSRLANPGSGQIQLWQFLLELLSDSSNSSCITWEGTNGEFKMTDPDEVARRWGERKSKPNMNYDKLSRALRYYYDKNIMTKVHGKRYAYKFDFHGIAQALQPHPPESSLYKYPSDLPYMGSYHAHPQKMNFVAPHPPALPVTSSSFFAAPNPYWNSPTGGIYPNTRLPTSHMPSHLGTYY
# In short: as §1
# ELF1 = ELF1 (Homo sapiens, UniProt P32519 1-619)
# In short: as §1
# EHF = biological target: T5, EHF (Homo sapiens, UniProt Q9NZC4 1-300)
# T5 sequence: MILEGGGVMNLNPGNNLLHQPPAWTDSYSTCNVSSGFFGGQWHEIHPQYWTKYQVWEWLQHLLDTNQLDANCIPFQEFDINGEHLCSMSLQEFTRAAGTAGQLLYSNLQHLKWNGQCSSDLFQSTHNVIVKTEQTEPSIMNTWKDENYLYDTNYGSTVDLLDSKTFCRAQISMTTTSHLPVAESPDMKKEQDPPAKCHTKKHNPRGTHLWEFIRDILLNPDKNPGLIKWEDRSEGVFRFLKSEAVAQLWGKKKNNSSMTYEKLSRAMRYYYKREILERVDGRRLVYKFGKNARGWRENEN
# In short: as §1
# SPI1 = SPI1 (Homo sapiens, UniProt P17947 1-270)
# In short: as §1
# SPIB = SPIB (Homo sapiens, UniProt Q01892 1-262)
# In short: as §1
# ELK3 = biological target: T6, ELK3 (Homo sapiens, UniProt P41970 1-407)
# T6 sequence: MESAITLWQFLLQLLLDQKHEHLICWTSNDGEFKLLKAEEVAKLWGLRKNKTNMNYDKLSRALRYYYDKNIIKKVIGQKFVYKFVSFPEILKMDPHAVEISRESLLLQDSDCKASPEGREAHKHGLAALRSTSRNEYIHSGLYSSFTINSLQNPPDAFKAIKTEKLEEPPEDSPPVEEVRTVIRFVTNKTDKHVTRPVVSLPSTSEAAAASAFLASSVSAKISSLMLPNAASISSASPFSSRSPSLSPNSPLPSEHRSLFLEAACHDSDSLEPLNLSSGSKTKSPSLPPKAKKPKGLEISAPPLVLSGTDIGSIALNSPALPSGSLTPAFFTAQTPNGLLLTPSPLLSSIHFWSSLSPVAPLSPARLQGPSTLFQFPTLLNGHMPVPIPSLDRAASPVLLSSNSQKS
# In short: as §1
# Chain of SPIB (Q01892 whole entry): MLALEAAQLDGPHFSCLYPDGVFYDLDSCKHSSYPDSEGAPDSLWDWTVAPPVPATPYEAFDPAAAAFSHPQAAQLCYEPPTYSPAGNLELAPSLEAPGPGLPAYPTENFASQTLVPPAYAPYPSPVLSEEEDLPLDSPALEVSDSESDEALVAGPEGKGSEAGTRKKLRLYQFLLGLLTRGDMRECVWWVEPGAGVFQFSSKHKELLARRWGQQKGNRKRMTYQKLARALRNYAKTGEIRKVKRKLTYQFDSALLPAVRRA
# Chain of ELF1 (P32519 whole entry): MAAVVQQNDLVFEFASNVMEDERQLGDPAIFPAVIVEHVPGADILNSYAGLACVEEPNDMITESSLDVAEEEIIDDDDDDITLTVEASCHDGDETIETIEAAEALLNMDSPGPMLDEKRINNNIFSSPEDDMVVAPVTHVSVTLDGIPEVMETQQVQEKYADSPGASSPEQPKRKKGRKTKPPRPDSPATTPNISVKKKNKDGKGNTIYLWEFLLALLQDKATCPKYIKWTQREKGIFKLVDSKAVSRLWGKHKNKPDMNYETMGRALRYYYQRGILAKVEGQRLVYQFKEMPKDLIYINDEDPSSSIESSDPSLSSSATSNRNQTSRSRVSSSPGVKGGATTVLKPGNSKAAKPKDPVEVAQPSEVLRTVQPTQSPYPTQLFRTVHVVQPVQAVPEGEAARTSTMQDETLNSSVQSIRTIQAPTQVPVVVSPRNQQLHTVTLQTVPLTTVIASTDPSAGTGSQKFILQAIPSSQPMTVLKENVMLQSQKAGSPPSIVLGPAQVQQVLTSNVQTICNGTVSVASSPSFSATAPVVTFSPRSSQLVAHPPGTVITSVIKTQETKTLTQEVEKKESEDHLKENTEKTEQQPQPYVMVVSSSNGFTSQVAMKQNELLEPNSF
sequence,measurement,setting,value
AAGCTC,binding signal,FLI1,"1.22 fold enrichment (6-mer frequency, TF over GST control)"
same,binding signal,ELK1,"1.22 fold enrichment (6-mer frequency, TF over GST control)"
same,binding signal,GABPA,"1.25 fold enrichment (6-mer frequency, TF over GST control)"
same,binding signal,ERG,"1.17 fold enrichment (6-mer frequency, TF over GST control)"
same,binding signal,ELF1,"1.2 fold enrichment (6-mer frequency, TF over GST control)"
same,binding signal,EHF,"1.15 fold enrichment (6-mer frequency, TF over GST control)"
same,binding signal,SPI1,"1.12 fold enrichment (6-mer frequency, TF over GST control)"
same,binding signal,SPIB,"1.11 fold enrichment (6-mer frequency, TF over GST control)"
same,binding signal,ELK3,"1.09 fold enrichment (6-mer frequency, TF over GST control)"
